Experimental data published in PubChem BioAssay AID1508608 (The Scripps Research Institute Molecular Screening Center, 2020).
Screen size: about 2,300 compounds; about 20 (0.9%) were called active. The sample holds actives, similar compounds and a random draw of the others, so the mix is not that of the screen. A number with no mark means an inactive call.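 The calls were made as follows: active = mean activation across replicates above 26.72%, the hit cutoff set for this confirmation screen; inactive = the rest.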

target: G-protein coupled receptor 151 (Homo sapiens) (UniProt Q8TDV0); assay: GPR151 agonism via beta-arrestin recruitment – cell-based, PathHunter beta-arrestin, luminescence, set 2, confirmation (AID 1508608); conditions: GPR151 PathHunter beta-arrestin cells, 90 min, at 11.2 µM, stronger effect = higher value; 100% = signal from added EA reagent unless noted;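 also: 0% = plate median of compound wells and 100% = EA reagent high control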
Sequence (Q8TDV0 whole entry, looked up): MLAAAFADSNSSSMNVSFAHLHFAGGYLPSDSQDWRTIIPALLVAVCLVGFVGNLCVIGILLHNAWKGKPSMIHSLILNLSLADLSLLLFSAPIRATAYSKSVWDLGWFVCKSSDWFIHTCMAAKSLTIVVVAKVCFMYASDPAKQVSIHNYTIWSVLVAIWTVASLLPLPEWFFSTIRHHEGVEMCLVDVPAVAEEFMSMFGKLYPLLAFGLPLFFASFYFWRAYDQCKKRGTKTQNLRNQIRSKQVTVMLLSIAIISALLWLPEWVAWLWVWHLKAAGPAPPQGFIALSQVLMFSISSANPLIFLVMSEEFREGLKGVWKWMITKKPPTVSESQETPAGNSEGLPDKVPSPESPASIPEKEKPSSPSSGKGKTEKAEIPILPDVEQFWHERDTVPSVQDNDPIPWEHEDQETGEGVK

Row | SMILES | activation
1 | CCn1c(/C=C/C=C2\N(C)c3ccccc3C2(C)C)[n+](Cc2ccccc2)c2ccccc21 | 35.2% (active)
2 | C[C@H]1CC[C@@H]2[C@@H](C)[C@H]3[C@H](CC4[C@@H]5CC=C6CC(O[C@@H]7O[C@H](CO)C(O[C@@H]8O[C@@H](C)[C@H](O)[C@@H](O)[C@H]8O)[C@H](O)[C@H]7O[C@@H]7O[C@@H](C)[C@H](O)[C@@H](O)[C@H]7O)CC[C@]6(C)[C@H]5CC[C@@]43C)N2C1 (stereo not given in full) | 81.8% (active)
3 | CCOC(=O)c1nc2ccccc2c(=O)n1-c1ccc(C)cc1Br | -0.06%
4 | CCCCOc1ccc(C(=O)Nc2ccc(Cl)cc2C(=O)c2ccccc2)cc1 | -0.96%
5 | COCCOC(=O)C1=C(C)OC(N)=C(C#N)C12C(=O)N(CC(=O)OC)c1ccccc12 (stereo not given) | -4.79%
6 | CCCCn1c(C)c(C(=O)OCC)c2cc(OC(=O)CCC)c3ccccc3c21 | 1.16%
7 | CC[n+]1c(/C=C/C=C2\N(C)c3ccccc3C2(C)C)n(-c2ccccc2)c2cc(Cl)ccc21 | 13.7%
8 | C[C@@H]1O[C@@H](O[C@H]2C[C@@H](O)[C@]3(CO)[C@H]4[C@H](O)C[C@]5(C)[C@@H](C6=CC(=O)OC6)CC[C@]5(O)[C@@H]4CC[C@]3(O)C2)[C@H](O)[C@H](O)[C@H]1O | 13.4% [setting not given]
9 | CC[n+]1c(/C=C/C=C2\N(C)c3ccccc3C2(C)C)n(-c2ccccc2)c2ccc(C)cc21 | 19.5%
10 | O=C(Nc1ccc(Cl)cc1C(=O)c1ccccc1)c1cc([N+](=O)[O-])ccc1Cl | -4.58%
